Experiment [1] can be described thus: qHTS assay for measurement of the activity of small molecule inhibitors on Zika virus induced Caspase-3 activity in human iPSC derived neural progenitor cells (hNPCs) (AID 1224857). Also: nearly all actives have a fitted effect of over 65% in size. In a few lines:
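After overnight (16–20 h) culture at 350 cells/well, hNPCs get compound, then ZIKV 2 FFU/cell one hour later. Six hours on, Caspase-Glo 3/7 is added and luminescence measured.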
A general note: In qHTS, concentration-response curves come from the screen itself.

Experiment [2] can be described thus: qHTS assay for measurement of the activity of small molecule inhibitors on Zika virus induced Caspase-3 activity in human astrocytoma cells (AID 1224859). In a few lines:
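Inhibition of Zika-induced caspase-3/7 activity: SNB-19 cells, 1 h compound pretreatment, ZIKV 2 FFU/cell for 6 h at 37 C, Caspase-Glo luminescence read-out.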

The nature of experiment [3]: Natriuretic polypeptide receptor (hNpr1) antagonism - Pilot counterscreen GloSensor control cell line (AID 1347045; calls by dose curve; also: potency is read from the fitted curve at half-maximal effect). In a few lines: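 The SNP-driven cGMP luminescence signal (50 uM, 20 min, room temperature) was measured in GloSensor HEK293 control cells. Compounds were tested as a LOPAC titration series and preincubated for 30-50 min.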
Background: Counterscreens check selectivity or assay interference.

In experiment [4] the target is Atrial natriuretic peptide receptor 1 (Homo sapiens) (UniProt P16066). Put plainly: Natriuretic polypeptide receptor (hNpr1) antagonism - Pilot screen (AID 1347049; calls by dose curve;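 also: agonist-evoked cGMP luminescence read 20 min after hNppA addition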; also: potency is read from the fitted curve at half-maximal effect). The method, boiled down:
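cGMP-sensor HEK293/hNpr1 cells, 1500/well, plated overnight at 37C. 2% GloSensor reagent, 2 h RT. Compound (23 nL pin transfer) 30 min RT, baseline luminescence pre-read. 0.1 nM hNppA, 20 min RT, post-read.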

Experiment [5] concerns the target Atrial natriuretic peptide receptor 2 (Homo sapiens) (UniProt P20594). Put plainly: Natriuretic polypeptide receptor (hNpr2) antagonism - Pilot subtype selectivity assay (AID 1347050; calls by dose curve). The method, boiled down: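 Luminescence from a genetically encoded cGMP luciferase biosensor in hNpr2-expressing HEK293 cells is read before and 20 min after adding 1 nM hNppC. Test compounds, in interplate 1:5 titrations, are added 30-50 min ahead of the agonist.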

A short description of experiment [6]: NS1 protein of Zika virus - qHTS assay to identify small molecule inhibitors in human HEK 293 cells (AID 1347053). Also: series mostly up to about 46 µM; nearly all actives have a fitted effect of over 55% in size. The method, boiled down:
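In this cell-based screen, HEK 293 cultures received compound for one hour before Zika MR766 at MOI = 0.5. NS1 was quantified 24 hours later by TR-FRET, normalized to virus-free wells and infected wells.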

In experiment [7] the target is T1, Tyrosine-protein phosphatase non-receptor type substrate 1 (Homo sapiens) + Leukocyte surface antigen CD47 (Homo sapiens) (UniProt P78324+Q08722). The experiment is described as follows: CD47-SIRPalpha protein protein interaction - HTRF assay qHTS validation (AID 1347058; active = well fitted curve in the direction sought with a large enough effect in the signal ratio, not every such curve was filed as active; the % refers to the signal ratio; also: series mostly up to about 38 µM). In a few lines:
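Soluble extracellular domains (6His-CD47, Avi-tag-biotinylated SIRPalpha) in PBS pH 7.4 with 0.05% IGEPAL CA-630. Compounds were preincubated 30 min at RT with CD47 and anti-His-Eu, then SIRPalpha and SAV-XL665 were added. TR-FRET 665/615 ratio.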
(In general: In TR-FRET formats the signal depends on donor and acceptor labels being close together.)

The target in experiment [8] is T1, Tyrosine-protein phosphatase non-receptor type substrate 1 (Homo sapiens) + Leukocyte surface antigen CD47 (Homo sapiens). The experiment is described as follows: CD47-SIRPalpha protein protein interaction - Alpha assay qHTS validation (AID 1347059).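 Also: bead proximity luminescence from CD47 binding SIRPalpha after compound preincubation with SIRPalpha.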 The method, boiled down: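 SIRPalpha-biotin 25 nM + cpd, 30 min RT, dark; add CD47-His 12.5 nM, 30 min; add Ni-NTA/SAV beads 10 ug/mL, 30 min; AlphaScreen. Buffer PBS pH 7.4 + 0.05% IGEPAL CA-630. Non-biotinylated SIRPalpha as control inhibitor.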

Experiment [9] has as its target Parathyroid hormone/parathyroid hormone-related peptide receptor (Homo sapiens) (UniProt Q03431). Put plainly: qHTS for PTHR1 Agonists: Optimization Screen against the NCGC LOPAC library (AID 1347079).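 Also: GloSensor cAMP luminescence in HEK-293 GP2 cells expressing human PTHR1 with IBMX.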 In a few lines:
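Signal increase flags agonism. GP2 cells, derived from HEK-293, express human PTHR1 and a GloSensor cAMP construct.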

Experiment [10] addresses N-terminal Xaa-Pro-Lys N-methyltransferase 1 (Homo sapiens) (UniProt Q9BV86). The experiment is described as follows: qHTS Assay for Inhibitors of N-terminal methyltransferase 1 (NTMT1): LOPAC validation of the NTMT1 SAHH-coupled ThioGlo3 Assay (AID 1347143).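 Also: SAH from peptide methylation measured as thiol fluorescence via SAHH coupling and ThioGlo3; nearly all actives have a fitted effect of over 70% in size.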 Also: potency is read from the fitted curve at half-maximal effect. The method, boiled down: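 Steps: dispense 125nM NTMT1; pin-transfer test compounds at several concentrations, with 1uM RCC1-6 peptide as control; incubate 1 min; start with reagent holding 100uM SAM, 10uM SAHH, 15uM ThioGlo3; read at 0 and 30 min.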

Experiment [11] has as its system Zika virus NS2B-NS3 protease (unlinked). The experiment is described as follows: Optimization of GU AMC qHTS for Zika virus inhibitors: Unlinked NS2B-NS3 protease assay (AID 1347151). Also: nearly all actives have a fitted effect of over 80% in size. Also: potency is read from the fitted curve at half-maximal effect. In a few lines:
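Noncovalent complex of NS2B hydrophilic domain and NS3 protease domain, 25 nM final, in 10 mM Tris-HCl pH 8.0, 0.01% Tween 20. AMC fluorescence change over 15 min at room temperature was fitted to a 4-parameter Hill equation.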

For another experiment, the target named is Furin (Homo sapiens) (UniProt P09958). Put plainly: Furin counterscreen qHTS for Zika virus inhibitors (AID 1347149).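 Also: purified recombinant full-length human furin enzyme at 5 nM; fluorescence gain from furin cutting a BOC-RVRR-AMC peptide substrate over 15 min; top concentration of the series differs between compounds; nearly all actives have a fitted effect of over 70% in size.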 In a few lines: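 Counterscreen measures cleavage of 2 microM BOC-RVRR-AMC, below its ~15 microM Km, by 5 nM full-length human furin at pH 7.0 after a 15-min compound preincubation. Inhibition derives from the 15-min fluorescence increase at 37C.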
Sequence of Furin (Homo sapiens) (P09958 whole entry, looked up): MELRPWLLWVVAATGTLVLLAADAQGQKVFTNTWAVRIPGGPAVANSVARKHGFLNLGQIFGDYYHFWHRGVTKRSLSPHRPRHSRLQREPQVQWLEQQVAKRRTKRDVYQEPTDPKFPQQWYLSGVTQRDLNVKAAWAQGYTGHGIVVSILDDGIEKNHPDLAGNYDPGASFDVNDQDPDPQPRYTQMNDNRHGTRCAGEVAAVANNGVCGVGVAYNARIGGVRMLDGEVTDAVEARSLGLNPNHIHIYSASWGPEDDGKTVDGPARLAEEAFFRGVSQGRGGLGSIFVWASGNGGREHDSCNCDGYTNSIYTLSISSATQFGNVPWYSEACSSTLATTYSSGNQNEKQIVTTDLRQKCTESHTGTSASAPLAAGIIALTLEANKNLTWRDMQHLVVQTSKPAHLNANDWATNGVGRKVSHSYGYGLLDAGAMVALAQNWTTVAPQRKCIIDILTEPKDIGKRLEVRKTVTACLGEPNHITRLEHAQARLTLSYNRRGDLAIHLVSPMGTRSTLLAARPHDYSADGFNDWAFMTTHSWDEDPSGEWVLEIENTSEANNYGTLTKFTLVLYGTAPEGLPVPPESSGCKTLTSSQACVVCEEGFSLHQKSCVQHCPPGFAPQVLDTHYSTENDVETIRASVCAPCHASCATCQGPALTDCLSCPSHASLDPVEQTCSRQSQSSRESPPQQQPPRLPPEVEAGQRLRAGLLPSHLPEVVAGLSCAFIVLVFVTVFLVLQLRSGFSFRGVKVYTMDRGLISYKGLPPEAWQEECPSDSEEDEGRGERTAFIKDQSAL

The target of experiment [12] is T1, Tyrosine-protein phosphatase non-receptor type substrate 1 (Homo sapiens) + Leukocyte surface antigen CD47 (Homo sapiens). The experiment is described as follows: CD47-SIRPalpha protein protein interaction - LANCE assay qHTS validation (AID 1347057; active = well fitted curve in the direction sought with a large enough effect in the signal ratio, with a control signal flat, not every such curve was filed as active; the % refers to the signal ratio; also: series mostly up to about 38 µM). The method, boiled down: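 Inhibition of soluble CD47/SIRPalpha ectodomain association by titrated compounds, measured as 665/615 nm time-resolved FRET ratio after sequential 30 min room-temperature incubations.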

Inconclusive results are not listed. The source made the active and inactive calls. Unless noted, calls follow the shape of the dose curve; as a rule, active = well fitted curve in the direction sought with a large enough effect; inconclusive = small, poorly fitted or top-dose-only effect, or another doubt; inactive = no such curve, though single readings can be large; an effect the other way counts as inactive or inconclusive.

T1 sequence (P78324 whole entry, looked up, the tested form may be a part): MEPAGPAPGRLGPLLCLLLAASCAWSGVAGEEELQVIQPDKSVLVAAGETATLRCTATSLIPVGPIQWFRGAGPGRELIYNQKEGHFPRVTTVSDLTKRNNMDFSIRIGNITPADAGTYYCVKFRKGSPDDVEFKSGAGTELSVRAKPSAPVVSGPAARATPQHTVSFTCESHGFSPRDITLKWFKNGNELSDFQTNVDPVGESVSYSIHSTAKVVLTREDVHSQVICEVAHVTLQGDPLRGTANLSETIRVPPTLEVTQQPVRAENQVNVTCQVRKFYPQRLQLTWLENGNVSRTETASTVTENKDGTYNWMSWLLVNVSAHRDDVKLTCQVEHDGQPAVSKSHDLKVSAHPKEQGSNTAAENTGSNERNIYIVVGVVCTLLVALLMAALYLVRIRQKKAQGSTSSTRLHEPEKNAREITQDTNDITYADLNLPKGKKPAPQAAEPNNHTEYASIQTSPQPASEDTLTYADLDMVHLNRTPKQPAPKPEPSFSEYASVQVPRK
T1 sequence (Q08722 whole entry, looked up, the tested form may be a part): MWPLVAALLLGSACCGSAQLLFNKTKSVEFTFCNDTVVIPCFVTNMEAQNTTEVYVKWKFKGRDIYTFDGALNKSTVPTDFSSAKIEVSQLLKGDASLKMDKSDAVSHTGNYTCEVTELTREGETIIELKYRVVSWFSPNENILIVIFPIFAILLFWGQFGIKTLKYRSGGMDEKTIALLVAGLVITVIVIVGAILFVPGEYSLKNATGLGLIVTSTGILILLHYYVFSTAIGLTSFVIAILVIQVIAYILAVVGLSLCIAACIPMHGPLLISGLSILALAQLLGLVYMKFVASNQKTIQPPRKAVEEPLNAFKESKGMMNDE
Sequence of Parathyroid hormone/parathyroid hormone-related peptide receptor (Homo sapiens) (Q03431 whole entry, looked up): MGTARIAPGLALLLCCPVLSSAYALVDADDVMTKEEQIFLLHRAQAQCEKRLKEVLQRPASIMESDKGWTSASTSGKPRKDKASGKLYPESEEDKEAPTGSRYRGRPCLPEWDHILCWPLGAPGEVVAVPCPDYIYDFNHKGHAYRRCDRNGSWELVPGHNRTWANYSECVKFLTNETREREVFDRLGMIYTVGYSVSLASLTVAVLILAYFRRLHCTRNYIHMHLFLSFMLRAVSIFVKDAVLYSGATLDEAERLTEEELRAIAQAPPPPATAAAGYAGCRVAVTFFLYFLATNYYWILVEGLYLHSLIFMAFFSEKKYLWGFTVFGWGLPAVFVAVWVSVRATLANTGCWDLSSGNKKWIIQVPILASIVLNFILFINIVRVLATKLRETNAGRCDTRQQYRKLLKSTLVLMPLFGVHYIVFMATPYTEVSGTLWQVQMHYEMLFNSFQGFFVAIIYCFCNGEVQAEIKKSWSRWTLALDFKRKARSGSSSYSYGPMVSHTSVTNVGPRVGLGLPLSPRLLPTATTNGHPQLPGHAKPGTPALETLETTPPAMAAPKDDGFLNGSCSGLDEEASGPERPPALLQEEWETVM
Sequence of Atrial natriuretic peptide receptor 1 (Homo sapiens) (P16066 whole entry, looked up): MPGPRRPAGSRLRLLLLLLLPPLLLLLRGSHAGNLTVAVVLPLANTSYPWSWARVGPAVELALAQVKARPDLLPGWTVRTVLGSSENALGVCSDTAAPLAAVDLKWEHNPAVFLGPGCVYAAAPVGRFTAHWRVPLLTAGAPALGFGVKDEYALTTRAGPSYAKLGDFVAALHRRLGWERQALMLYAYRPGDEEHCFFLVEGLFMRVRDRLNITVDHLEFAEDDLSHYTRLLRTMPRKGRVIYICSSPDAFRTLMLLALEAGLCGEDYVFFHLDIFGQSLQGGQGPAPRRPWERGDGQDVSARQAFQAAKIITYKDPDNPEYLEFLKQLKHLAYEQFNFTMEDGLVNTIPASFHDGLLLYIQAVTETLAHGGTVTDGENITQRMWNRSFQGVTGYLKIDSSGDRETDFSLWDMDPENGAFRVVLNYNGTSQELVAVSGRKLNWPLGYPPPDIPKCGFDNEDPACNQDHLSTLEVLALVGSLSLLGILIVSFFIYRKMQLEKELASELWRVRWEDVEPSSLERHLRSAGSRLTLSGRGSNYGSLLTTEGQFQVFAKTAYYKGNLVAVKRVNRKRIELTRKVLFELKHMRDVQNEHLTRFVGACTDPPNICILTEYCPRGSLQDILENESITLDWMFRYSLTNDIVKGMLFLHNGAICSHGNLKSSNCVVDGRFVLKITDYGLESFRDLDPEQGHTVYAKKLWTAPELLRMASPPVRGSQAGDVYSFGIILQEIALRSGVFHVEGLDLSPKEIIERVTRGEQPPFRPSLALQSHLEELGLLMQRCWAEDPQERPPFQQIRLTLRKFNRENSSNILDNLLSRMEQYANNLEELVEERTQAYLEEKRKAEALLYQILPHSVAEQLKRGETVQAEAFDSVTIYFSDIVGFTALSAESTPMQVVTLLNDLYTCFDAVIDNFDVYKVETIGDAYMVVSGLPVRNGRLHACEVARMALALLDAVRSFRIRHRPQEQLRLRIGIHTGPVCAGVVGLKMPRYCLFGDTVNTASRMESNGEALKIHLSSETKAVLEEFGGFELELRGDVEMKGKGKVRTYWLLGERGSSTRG
Sequence of N-terminal Xaa-Pro-Lys N-methyltransferase 1 (Homo sapiens) (Q9BV86 whole entry, looked up): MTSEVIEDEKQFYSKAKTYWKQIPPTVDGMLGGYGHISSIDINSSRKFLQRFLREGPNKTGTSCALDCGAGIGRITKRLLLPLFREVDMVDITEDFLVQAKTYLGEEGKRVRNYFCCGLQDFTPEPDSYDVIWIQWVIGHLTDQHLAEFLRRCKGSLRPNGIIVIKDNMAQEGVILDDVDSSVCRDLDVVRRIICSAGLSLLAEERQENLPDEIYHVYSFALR
Sequence of Atrial natriuretic peptide receptor 2 (Homo sapiens) (P20594 whole entry, looked up): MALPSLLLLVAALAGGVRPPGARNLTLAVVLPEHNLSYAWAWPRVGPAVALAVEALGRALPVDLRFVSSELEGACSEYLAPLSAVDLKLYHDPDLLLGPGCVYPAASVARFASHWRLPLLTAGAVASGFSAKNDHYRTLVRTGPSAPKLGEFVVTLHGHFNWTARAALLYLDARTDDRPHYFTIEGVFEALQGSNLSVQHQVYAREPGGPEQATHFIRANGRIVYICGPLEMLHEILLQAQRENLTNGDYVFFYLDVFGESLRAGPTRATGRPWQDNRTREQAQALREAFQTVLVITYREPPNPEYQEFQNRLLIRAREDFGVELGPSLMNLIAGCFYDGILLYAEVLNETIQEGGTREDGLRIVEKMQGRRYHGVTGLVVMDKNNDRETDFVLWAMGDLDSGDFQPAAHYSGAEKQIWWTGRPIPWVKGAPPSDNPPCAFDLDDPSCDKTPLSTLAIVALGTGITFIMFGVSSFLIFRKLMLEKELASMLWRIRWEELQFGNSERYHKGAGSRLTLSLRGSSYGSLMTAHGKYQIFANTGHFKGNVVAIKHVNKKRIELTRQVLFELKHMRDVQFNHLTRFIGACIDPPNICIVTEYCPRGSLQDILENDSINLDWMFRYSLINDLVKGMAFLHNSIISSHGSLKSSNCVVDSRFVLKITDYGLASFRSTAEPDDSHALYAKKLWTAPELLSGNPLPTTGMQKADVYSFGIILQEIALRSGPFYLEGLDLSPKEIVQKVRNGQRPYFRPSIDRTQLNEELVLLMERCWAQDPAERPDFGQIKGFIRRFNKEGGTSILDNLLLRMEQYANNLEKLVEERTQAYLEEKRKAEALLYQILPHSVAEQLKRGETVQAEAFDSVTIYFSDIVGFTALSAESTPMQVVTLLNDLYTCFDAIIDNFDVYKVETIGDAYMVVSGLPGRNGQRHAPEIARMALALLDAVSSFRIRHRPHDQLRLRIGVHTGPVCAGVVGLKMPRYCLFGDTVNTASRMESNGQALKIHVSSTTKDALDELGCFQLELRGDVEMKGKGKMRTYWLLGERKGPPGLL

As for `Cc1cccc(C)c1OCC(N)C(C)C` (stereo not drawn), the Potency result in [1], in experiment [2], in experiment [3], in [4], in [5] and in experiment [6] was “inactive” in each case. In addition, the Potency entry in experiment [8], in experiment [9] and in [11] was “inactive” throughout. Further, in [7], the outcome was inactive. Besides, the Potency in experiment [10] was 50.1 µM (active).
On to `O=C1NC(=O)c2cc(Nc3ccccc3)c(Nc3ccccc3)cc21`, for which the Potency entry in [1], in experiment [2], in [3], in [4], in [5] and in experiment [6] was “inactive” throughout. The Potency entry (in [8]; in [9]; with Furin (Homo sapiens)) was “inactive” each time.
Regarding `CCCN(CCc1ccccc1)C1CCc2c(O)cccc2C1` (stereo not drawn), the Potency result in [1], in experiment [2], in experiment [3], in experiment [4], in experiment [5] and in experiment [6] was “inactive” each time. In addition, the Potency result in experiment [8], in [9], in experiment [10] and in experiment [11] was “inactive” each time. The outcome in [7] was inactive.
Regarding `O=C1OC(=O)C2C3CCC(O3)C12` (stereo not drawn), the Potency result in experiment [1], in experiment [2], in experiment [3], in experiment [4], in experiment [5] and in experiment [6] was “inactive” each time. In addition, the Potency entry in [8], in [9], in [10] and in [11] was “inactive” in each case. Further, the result in [7] was inactive.
As to `CCCn1c(=O)c2c(ncn2C)n(CCC)c1=O`, the Potency entry in [1], in [2], in [3], in experiment [4], in experiment [5] and in experiment [6] was “inactive” each time. Further, the Potency entry in [8], in experiment [10] and in experiment [11] was “inactive” in each case. Besides, the result in [7] was inactive.
Take `CC(C)(C)c1ccc(/C=C/C(=O)Nc2ccc3c(c2)OCCO3)cc1`: the Potency result in [1], in [2], in experiment [6], in [12], in experiment [8] and in experiment [9] was “inactive” in each case. Also, in experiment [11], the Potency entry is “inactive”. For the same molecule, the Potency is 16.5 µM (active) in experiment [3] and 23.9 µM (active) in experiment [4].
With `CCCCCCCC/C=C\CCCCCCCC(=O)NCCc1ccc(O)c(O)c1`, the Potency entry in [1], in experiment [2], in [3], in experiment [4], in experiment [6] and in experiment [12] was “inactive” in each case. The Potency entry in experiment [8], in experiment [9] and in experiment [10] was “inactive” in each case. Also, the Potency in experiment [11] is 7.52 µM (active).
As to `O=c1[nH]c(=O)c2nc3ccccc3nc2[nH]1`, the Potency result in [1], in experiment [2], in experiment [3], in [4], in experiment [5] and in experiment [6] was “inactive” throughout. Besides, the Potency result in experiment [8] and in experiment [9] was “inactive” in each case. Also, the Potency in [10] is 56.2 µM (active); in experiment [11], 26.7 µM (active).
As for `CCC1(O)CC2CN(CCc3c([nH]c4ccccc34)[C@@](C(=O)OC)(c3cc4c(cc3OC)N(C=O)C3[C@]45CCN4CC=C[C@@](CC)([C@@H](OC(C)=O)[C@]3(O)C(=O)OC)[C@H]45)C2)C1` (stereo partly drawn), the Potency result in experiment [1], in experiment [2], in experiment [3], in experiment [4], in experiment [6] and in [12] was “inactive” each time. Further, the Potency result in [8], in experiment [9] and in experiment [11] was “inactive” in each case. In addition, the outcome in [7] was inactive.
For the molecule `NC(=O)c1cc[n+](CC2=C(C(=O)O)N3C(=O)[C@@H](NC(=O)[C@@H](c4ccccc4)S(=O)(=O)[O-])[C@H]3SC2)cc1`, the Potency result in [1], in [2], in [3], in [4], in [5] and in experiment [6] was “inactive” in each case. Further, the Potency result in experiment [8], in experiment [9], in experiment [10] and in experiment [11] was “inactive” in each case. Besides, the result in [7] was inactive.
Take `O=c1[nH]c(=S)[nH]c(-c2ccccc2)c1Cc1c(O)ccc2ccccc12`: the Potency result in experiment [1], in experiment [2], in experiment [3], in [4], in experiment [5] and in experiment [6] was “inactive” each time. The Potency result (in experiment [9]; with Furin (Homo sapiens)) was “inactive” each time. In addition, the outcome in experiment [7] was inactive. Besides, the Potency is 79.4 µM (active) in [10] and 7.52 µM (active) in experiment [11].

Source of the values: PubChem BioAssay (NCATS).
